# According to PubChem BioAssay (NCATS):
# Records with an inconclusive call do not appear. The source made the active and inactive calls. Calls come from the whole dose curve; as a rule, active = well fitted cell-killing curve with a large enough effect; inconclusive = small, poorly fitted or top-dose-only effect, or effect the other way; inactive = flat fitted curve, though single readings scatter.
# Assay: qHTS of pediatric cancer cell lines to identify multiple opportunities for drug repurposing: Confirmatory screen for Rh18 cells (AID 1347125); note: nearly all actives have a fitted effect of over 55% in size
# Details: Rh18 rhabdomyosarcoma cells, viability; series mostly up to 45.9 µM; activity change, negative = cytotoxic: at the top concentration
# From the text: Drug repurposing or repositioning has been offered as a strategy for drug development in oncology programs. This approach has special potential for childhood cancers and other rare or orphan diseases, where the expected return on new drug development has been a disincentive to pharmaceuticals.
# In this project we exploit the poly-pharmacology of drugs to discover new indications via phenotypic screening of a panel of 19 well-characterized cell lines derived from solid tumors seen in children and adolescents. The goal is to identify approved drugs with previously unrecognized anticancer properties that has the potential to reveal new mechanisms and biological processes involved in carcinogenesis or drug resistance. We employed a titration-based paradigm (quantitative high-throughput screening or qHTS), where all compounds were tested at multiple concentrations for their effect on cell viability. Concentration-response curves (CRCs) were derived directly from the primary screen, and both potency and efficacy values were used to identify compounds with robust bioactivity profiles. We screened the NIH Chemical Genomics Center (NCGC) Pharmaceutical Collection (NPC) and Mechanism Interrogation Plate (MIPE) small molecule collections of approved and investigational compounds against these cell lines; and measured metabolically active cells after 48 hours of compound treatment as a proxy for cell viability.
# Assay Submitter: Nathalia J. Martinez, National Center for Advancing Translational Sciences, National Institutes of Health, Rockville, MD, USA; email: natalia.martinez@nih.gov
# [1] Shen, M et al. Quantitative high-throughput phenotypic screening of pediatric cancer cell lines identifies multiple opportunities for drug repurposing. Oncotarget 2017 Dec 19;9(4):4758-4772. PMID 29435139.
# The cells were obtained from University of North Carolina (UNC), Pediatric Preclinical Testing Program (PPT), and Coriell Institute (CI).
# qHTS cell viability assay:
# Cells were assayed in growth media at a density of 500-1,000 cells/well. Five microliters of cells were dispensed into 1,536-well, white, solid-bottom, TC-treated plates (Greiner Bio One) using a multidrop dispenser and incubated at 37 degrees C, 5% CO2, under a humidified atmosphere for 5 hours. Twenty-three nanoliters of compounds and controls (neutral control DMSO or positive control bortezomib at final concentration of 2.3 µM) were subsequently transferred by Kalypsys pintool. For primary screens, the MIPE collection was tested at 11-point dilutions (final concentrations range from 0.78 nM to 46 µM) and the NPC collection at 8-point dilutions (final concentrations range from 0.59 nM to 46 µM). Compounds tested in follow-up screens were assayed at 11-point dilutions. Cells were incubated for 48 hours, followed by addition of 3 µL of CellTiter-Glo (Promega). After a 15 min incubation at room temperature, samples were analyzed for luminescence intensity using a ViewLux High-throughput CCD imager equipped with clear filters.
# % is set by controls: 0 for no effect and ±100 for the full control effect; potency is the fitted concentration of half-maximal effect.
SMILES,"activity change, negative = cytotoxic",Potency
C[C@]12Cc3cn[nH]c3C[C@@H]1CC[C@@H]1[C@H]2CC[C@@]2(C)[C@H]1CC[C@]2(C)O,-24.7% (inactive),
O=c1[nH]c2ccc(Cl)cc2c(N[C@@H]2CN3CCC2CC3)c1-c1nc2ccccc2[nH]1,,26.1 µM (active)
CC[C@@]1(O)C(=O)OCc2c1cc1n(c2=O)Cc2cc3ccccc3nc2-1,,0.827 µM (active)
C[C@@H]1CC[C@@]2(OC1)O[C@H]1C[C@H]3[C@@H]4CC=C5C[C@@H](O[C@@H]6O[C@H](CO)[C@@H](O[C@@H]7O[C@@H](C)[C@H](O)[C@@H](O)[C@@H]7O)[C@H](O)[C@@H]6O[C@@H]6O[C@@H](C)[C@H](O)[C@@H](O)[C@@H]6O)CC[C@]5(C)[C@@H]4CC[C@]3(C)[C@@H]1[C@H]2C,,10.4 µM (active)
CC(C)(C)C(O)C(Oc1ccc(Cl)cc1)n1cncn1 (stereo unspecified),-5.11% [at 95.5 µM] (inactive),
O=C(O)CCCOc1ccc(Cl)cc1Cl,-17.2% [at 95.5 µM] (inactive),
CC(=O)[O][Hg][c]1ccccc1,,4.65 µM (active)
CC[C@@H]1[C@@H](C)O[C@@](O)([C@@H](C)[C@H](O)[C@H](C)[C@H]2OC(=O)C=CC=C[C@@H](C)[C@@H]([C@@H](C)[C@@H](O)[C@H](C)[C@@]3(O)C[C@H](O[C@H]4C[C@H](O)[C@H](O)[C@H](C)O4)[C@H](CC)[C@@H](C)O3)OC(=O)C=CC=C[C@@H]2C)C[C@H]1O[C@H]1C[C@H](O)[C@H](O)[C@H](C)O1,-4.12% (inactive),
O=C1C(I)=CC(=C(c2cc(I)c(O)c(I)c2)c2ccccc2C(=O)O)C=C1I,-3.05% (inactive),
CC1=C(O)C(=O)C=C2C1=CC=C1[C@@]2(C)CC[C@@]2(C)[C@@H]3C[C@](C)(C(=O)O)CC[C@]3(C)CC[C@]12C,,2.33 µM (active)
Cc1[nH]nc2ccc(-c3cncc(OC[C@@H](N)Cc4c[nH]c5ccccc45)c3)cc12,,4.65 µM (active)
CCC(=O)OC1CCC2C3CCC4=CC(=O)CC[C@@]4(C)C3CC[C@]12C (stereo partly specified),-5.37% (inactive),
CC=C(C)C(=O)N[C@@H](c1ccccc1)[C@@H](O)C(=O)O[C@H]1C[C@@]2(O)[C@@H](OC(=O)c3ccccc3)[C@@H]3[C@]4(OC(C)=O)CO[C@@H]4C[C@H](O)[C@@]3(C)C(=O)[C@H](OC(C)=O)C(=C1C)C2(C)C,-23% (inactive),
CC(C)[C@]12O[C@@H]1[C@@H]1O[C@]13[C@]1(O[C@H]1C[C@@H]1C4=C(CC[C@@]13C)C(=O)OC4)[C@H]2O,,0.0827 µM (active)
O=C(O)COc1nc(Cl)c(Cl)cc1Cl,1.7% [at 95.5 µM] (inactive),
O=C(N[C@H]1CN2CCC1CC2)c1ccc(Cl)cc1,3.87% (inactive),
CC(C)N[C@@H]1CCn2c(=O)[nH]c3cccc(c32)[C@@H]1O,4.7% (inactive),
CS(=O)(=O)c1ccc(C(=O)C2C(=O)CCCC2=O)c([N+](=O)[O-])c1,17.6% [at 95.5 µM] (inactive),
O=[N+]([O-])c1c(Cl)c(Cl)cc(Cl)c1Cl,-12% [at 95.5 µM] (inactive),
COc1cc([C@@H]2c3cc4c(cc3[C@@H](O)C3COC(=O)C32)OCO4)cc(OC)c1O (stereo partly specified),-4.08% (inactive),
CC[C@H]1C=CC=CC[C@@H](C)[C@H](O)[C@@](C)(O)C(=O)[C@@H](C)[C@H](O)[C@@H](C)C(=O)[C@@H](C)[C@H](O)[C@@H](C)C=CC(=O)O[C@@H]2[C@@H](C)[C@H](CC1)O[C@]1(CC[C@H](C)[C@H](C[C@@H](C)O)O1)[C@H]2C,-16.2% (inactive),
C[C@@]12OC(=O)[C@]1([C@@H](O)[C@@H]1C=CCCC1)NC(=O)[C@H]2CCCl,,1.17 µM (active)
CC(C)(O)C=CC(=O)[C@](C)(O)[C@H]1[C@H](O)C[C@]2(C)[C@@H]3CC=C4[C@@H](C=C(O)C(=O)C4(C)C)[C@]3(C)C(=O)C[C@@]12C,,0.147 µM (active)
Cc1ccccc1-n1c(Cn2cnc3c(N)ncnc32)nc2cccc(C)c2c1=O,-17.6% (inactive),
CC=C(C)C(=O)O[C@H]1C(C)=C2[C@@H]3OC(=O)[C@@](C)(O)[C@@]3(O)[C@@H](OC(=O)CCC)C[C@](C)(OC(C)=O)[C@@H]2[C@@H]1OC(=O)CCCCCCC,16.1% (inactive),
C[C@H]1CCCC=CC2C[C@H](O)C[C@@H]2[C@H](O)C=CC(=O)O1 (stereo partly specified),,0.104 µM (active)
